PPARg SRC3 recr – PPARgamma agonists recruiting SRC-3 coactivator, primary screen, biochemical; Peroxisome proliferator-activated receptor gamma (Homo sapiens), P37231; biochemical PPARgamma/SRC-3 coactivator recruitment assay; activation, % at 8 µM; actives 0.26% (n = 200,000); AID 731, 2007; in the data active = activation above about 23%;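 note: 0% = DMSO and 100% = reference agonist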
SRC2 TRFRET art – TR-FRET signal artefacts, primary screen, artefact control for PPARgamma SRC-2 agonist project, biochemical; TR-FRET artefact counter-screen; stronger effect = higher value; TR-FRET ratio at 8 µM; actives 0.4% (n = 200,000); in the data active = TR-FRET ratio above about 2000
PPARg SRC-1 ag – PPARgamma agonists recruiting SRC-1 coactivator, primary screen, biochemical; Peroxisome proliferator-activated receptor gamma (Homo sapiens), P37231; PPARgamma-SRC-1 coactivator recruitment biochemical assay; activation, % at 8 µM; actives 0.41% (n = 200,000); in the data active = activation above about 19%;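 note: 0% = DMSO and 100% = reference agonist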
SRC3 TRFRET art – TR-FRET detection interference compounds, artefact control for PPARgamma SRC-3 recruitment agonists, biochemical, TR-FRET ratio | TR-FRET ratio at 8 µM | TR-FRET artefact counter-screen, PPARgamma/SRC-3 format; stronger effect = higher value | actives 0.39% (n = 99,000); in the data active = TR-FRET ratio above about 2000
PPARg SRC-2 ag – agonists of PPARg-SRC-2 recruitment, primary screen, biochemical, HTS. Peroxisome proliferator-activated receptor gamma (Homo sapiens), P37231. PPARgamma LBD-SRC-2 recruitment. activation, % at 8 µM. actives 0.34% (n = 200,000);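 note: 0% = vehicle and 100% = reference agonist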
SRC1 TRFRET art – TR-FRET detection interference compounds, primary screen, artefact control for PPARgamma SRC-1 recruitment agonists, biochemical, TR-FRET emission ratio. TR-FRET detection artefact counter-screen; stronger effect = higher value. TR-FRET ratio at 8 µM. actives 0.34% (n = 99,000). AID 1051, 2008; in the data active = TR-FRET ratio above about 2300
PPARg SRC2 ag – agonists of PPARgamma SRC-2 coactivator recruitment, confirmation, biochemical, HTS | AID 1297, 2008 | activation, % at 8 µM | shares compounds with PPARg SRC3 recr | actives 52% (n = 790) | biochemical SRC-2 recruitment by PPARgamma;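 note: 0% = vehicle alone and 100% = reference agonist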
PPARg SRC1 conf – PPARgamma agonists recruiting SRC-1 coactivator, confirmation, biochemical; shares compounds with PPARg SRC3 recr; PPARgamma–SRC-1 coactivator recruitment biochemical assay; activation, % at 8 µM; actives 43% (n = 790); AID 1300, 2008; in the data active = activation above about 20%;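 note: 0% = vehicle wells and 100% = reference agonist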
PPARg SRC3 ag – PPARgamma-driven SRC-3 coactivator recruitment agonists, confirmation, biochemical; shares compounds with PPARg SRC3 recr; actives 29% (n = 790); activation, % at 8 µM; AID 1301, 2008; biochemical PPARgamma-SRC-3 coactivator recruitment, agonist mode; in the data active = activation above about 24%;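 note: 0% = vehicle wells and 100% = reference agonist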
Target sequence (P37231 whole entry, looked up): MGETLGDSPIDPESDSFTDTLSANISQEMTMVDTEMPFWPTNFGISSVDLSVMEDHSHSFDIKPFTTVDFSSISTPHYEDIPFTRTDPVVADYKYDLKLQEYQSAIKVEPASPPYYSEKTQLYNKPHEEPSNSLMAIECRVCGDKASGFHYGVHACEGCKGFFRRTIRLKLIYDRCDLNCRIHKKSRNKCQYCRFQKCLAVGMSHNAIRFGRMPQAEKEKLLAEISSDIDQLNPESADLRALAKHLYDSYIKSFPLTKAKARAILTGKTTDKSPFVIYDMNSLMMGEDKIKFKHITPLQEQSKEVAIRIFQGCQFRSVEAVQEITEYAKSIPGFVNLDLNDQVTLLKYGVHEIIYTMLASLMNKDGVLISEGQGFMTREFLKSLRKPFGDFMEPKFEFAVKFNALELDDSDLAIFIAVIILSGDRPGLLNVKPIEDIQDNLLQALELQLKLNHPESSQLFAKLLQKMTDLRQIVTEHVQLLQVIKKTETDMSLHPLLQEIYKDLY
Target sequence (Q9Y6Q9 whole entry, looked up): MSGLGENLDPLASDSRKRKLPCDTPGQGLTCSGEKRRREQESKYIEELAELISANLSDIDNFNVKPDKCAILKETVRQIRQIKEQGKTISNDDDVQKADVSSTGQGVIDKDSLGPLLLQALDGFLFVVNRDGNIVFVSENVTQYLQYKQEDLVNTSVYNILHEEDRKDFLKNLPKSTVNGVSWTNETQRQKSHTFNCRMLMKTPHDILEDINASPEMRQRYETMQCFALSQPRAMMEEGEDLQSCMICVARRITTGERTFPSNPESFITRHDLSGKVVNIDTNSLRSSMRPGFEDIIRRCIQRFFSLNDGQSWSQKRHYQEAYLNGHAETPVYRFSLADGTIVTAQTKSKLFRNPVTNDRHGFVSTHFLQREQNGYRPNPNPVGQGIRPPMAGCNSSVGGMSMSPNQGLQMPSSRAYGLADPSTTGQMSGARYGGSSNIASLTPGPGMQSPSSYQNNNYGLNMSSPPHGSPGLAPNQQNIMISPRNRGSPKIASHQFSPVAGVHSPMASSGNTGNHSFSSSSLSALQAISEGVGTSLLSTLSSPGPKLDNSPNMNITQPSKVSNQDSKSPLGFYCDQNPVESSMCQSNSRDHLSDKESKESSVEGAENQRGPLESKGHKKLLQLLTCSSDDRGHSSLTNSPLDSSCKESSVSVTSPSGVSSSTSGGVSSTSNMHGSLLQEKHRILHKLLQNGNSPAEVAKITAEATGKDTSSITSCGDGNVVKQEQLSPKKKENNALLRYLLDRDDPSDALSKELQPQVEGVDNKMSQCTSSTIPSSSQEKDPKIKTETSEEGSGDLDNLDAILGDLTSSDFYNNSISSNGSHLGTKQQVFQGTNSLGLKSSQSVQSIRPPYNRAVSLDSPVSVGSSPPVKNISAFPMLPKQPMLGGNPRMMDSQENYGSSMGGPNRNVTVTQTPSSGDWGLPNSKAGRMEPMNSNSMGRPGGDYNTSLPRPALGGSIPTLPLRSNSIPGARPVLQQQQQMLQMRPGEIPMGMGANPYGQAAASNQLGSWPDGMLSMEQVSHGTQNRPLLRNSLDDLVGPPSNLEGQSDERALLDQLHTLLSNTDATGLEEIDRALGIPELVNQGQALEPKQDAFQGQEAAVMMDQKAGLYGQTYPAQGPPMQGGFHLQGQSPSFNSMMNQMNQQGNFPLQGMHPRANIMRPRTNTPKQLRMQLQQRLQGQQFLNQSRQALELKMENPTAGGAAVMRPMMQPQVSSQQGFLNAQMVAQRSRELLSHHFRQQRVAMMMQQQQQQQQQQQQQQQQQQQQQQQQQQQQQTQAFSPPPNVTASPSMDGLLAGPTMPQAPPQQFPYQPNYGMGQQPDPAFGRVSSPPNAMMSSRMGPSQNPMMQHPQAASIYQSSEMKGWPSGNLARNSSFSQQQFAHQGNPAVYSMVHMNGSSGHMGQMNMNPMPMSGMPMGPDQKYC
Active calls of the source: *; . = no result given. Only some compounds are listed: those with a hit (about 0.84% of all), similar ones and a draw of the others. Cut-off read from the data, not from the text of the source, unless noted: active = activation above about 22%; inactive = the rest.

SMILES	PPARg SRC3 recr	SRC2 TRFRET art	PPARg SRC-1 ag	SRC3 TRFRET art	PPARg SRC-2 ag	SRC1 TRFRET art	PPARg SRC2 ag	PPARg SRC1 conf	PPARg SRC3 ag
CC(C)(C)C(=O)N1CCC(O)(CS(=O)(=O)Cc2ccccc2)CC1	4	1572	7	1624	-5	1622	.	.	.
S=c1[nH]nc(-c2ccc(Cl)cc2)n1-c1ccc2c(c1)OCCO2	13	1817	17	1832	21	2170	.	.	.
COC1Cc2ccccc2N(C(=O)N2CCN(CCO)CC2)c2ccccc21 (stereo not given)	1	1731	19*	.	9	.	1	-1	0
COc1ccc(C(CC(=O)Nc2ccc(Cl)cc2F)NC(=O)C(F)(F)F)cc1 (stereo not given)	8	1618	19*	.	2	.	4	4	4
O=C(CN1CCCCCCC1)Nc1cccc(Cl)c1Cl	-6	1302	0	1609	-15	1650	.	.	.
Cc1ccc(NC(=O)CSc2nc3ccccc3c3nc(CCc4c(C)n[nH]c4C)nn23)cc1F	22	1631	25*	.	6	.	2	-1	2
Cc1ccc(S(=O)(=O)N2CCN(C(=O)CCC(=O)NCc3ccc(F)cc3)CC2)cc1	5	1630	4	1596	6	1603	.	.	.
Cc1ccc(N2C(=O)CSC2c2cccs2)cc1 (stereo not given)	12	1646	-3	.	5	.	.	.	.
O=C1c2cccc(OCC(=O)N3N=C(c4cccs4)CC3c3ccc(F)cc3)c2CCN1Cc1cccnc1 (stereo not given)	3	1662	0	1656	9	1856	.	.	.
S=C(Nc1ccc2nsnc2c1)N1CCCCC1	9	1710	17	1795	22*	2191	21	18	14
CCn1c(=O)cc(SCC(=O)NCCCN2CCN(c3ccc(F)cc3)CC2)c2ccccc21	101*	3656*	87*	.	81*	.	38*	23*	25*
CCOC(=O)Cc1csc(NC(=O)c2csc(C)c2)n1	-3	1419	-2	.	14	.	.	.	.
Cc1cc(C)cc(COn2ccnc2)c1	4	1616	2	.	-3	.	.	.	.
C=CCn1c(NC(C)c2cc(Cl)ccc2O)nc2ccccc21 (stereo not given)	28*	1650	41*	.	27*	.	19	32*	31*
COc1ccc(/C=c2\s/c(=C(/C#N)C(=O)NCc3ccco3)n(-c3ccccc3)c2=O)cc1	-1	1506	-6	1411	-5	1726	.	.	.
CCOC(=O)c1cccc(NC(=O)CSc2nnc(COc3ccccc3C)o2)c1	7	1625	20*	.	5	.	5	4	3
O=C(Nc1ccccc1Cl)c1ccc(-n2cccn2)c([N+](=O)[O-])c1	2	1587	-1	1515	1	1881	.	.	.
COc1cc(Cl)c(C)cc1NC(=O)CSc1nnc(-c2ccccn2)n1Cc1ccco1	8	1578	-4	.	8	.	.	.	.
COc1cc(OC)cc(C(=O)N=c2sc3ccccc3n2C)c1	3	1838	3	1632	10	1871	.	.	.
c1ccc(-c2csc(-n3cccn3)n2)cc1	0	1736	5	1482	2	1743	.	.	.
S=c1nc(-c2cc(Cl)ccc2Cl)[nH][nH]1	15	2272*	20	2092*	27*	2654*	24*	19	17
N#Cc1cc2c(nc1SCc1ccc(Cl)cc1)CCCC2	-10	1440	0	.	1	.	.	.	.
CCCOc1ccc(CNCCCOCC)cc1OC	0	1583	1	1489	-4	1975	.	.	.
Cn1c(=Nc2ccc(N3CCOCC3)cc2)ccc2ccccc21	-6	1413	-3	.	-5	.	.	.	.
CN1CCC/C1=C/C=C1\SC(=S)NC1=O	11	1675	14	1794	24*	2166	1	3	3
SMILES	PPARg SRC3 recr	SRC2 TRFRET art	PPARg SRC-1 ag	SRC3 TRFRET art	PPARg SRC-2 ag	SRC1 TRFRET art	PPARg SRC2 ag	PPARg SRC1 conf	PPARg SRC3 ag
CNC(=S)N1N=C(c2ccc(OC)cc2)CC1c1ccc(Cl)cc1Cl (stereo not given)	16	2360*	22*	3446*	7	3403*	18	12	12
CC(=O)c1sc(Nc2ccccn2)nc1C	74*	2724*	53*	.	48*	.	38*	25*	26*
COc1ccc(Br)cc1CNc1ccc(O)cc1	18	1752	10	.	23*	.	7	5	6
CCC(C(=O)Nc1nnc(-c2ccco2)s1)c1ccccc1 (stereo not given)	27*	1806	26*	.	15	.	27*	21*	20
COc1ccc2nc(SCc3cccnc3)c(C#N)cc2c1	69*	1517	83*	.	9	.	53*	42*	33*
CN(C)c1ccc(NC(=O)CSc2nc(N)c(C(=O)Nc3ccc(N(C)C)cc3)s2)cc1	20	1835	13	.	24*	.	7	11	5
Cc1cc(=S)c2cccc(C)c2[nH]1	20	2155*	16	2209*	22*	2464*	2	3	2
CCCC(=O)Nc1c2c(nc3ccccc13)N(c1ccccc1)CC2	46*	3204*	46*	2855*	61*	2803*	41*	25*	26*
COc1ccc(NS(=O)(=O)c2cccc(C(=O)N/N=C/c3ccc(O)cc3)c2)cc1	6	1614	6	1557	0	1999	.	.	.
COc1cc(C#N)c(NC(=O)CN2CCN(CCO)CC2)cc1OC	0	1633	-2	1499	0	1916	.	.	.
Cc1ccc(CSc2nc3ncccc3[nH]2)cc1	16	1846	11	.	25*	.	18	16	10
COc1ccc(N2C(=O)N(Cc3cccc(F)c3)c3ccccc3S2(=O)=O)cc1	0	1688	-3	1705	-3	1786	.	.	.
